The test addresses AMP-activated protein kinase, AMPK (Homo sapiens) (UniProt P54646+O43741+P54619+Q9UGJ0+Q9Y478+Q13131+Q9UGI9). The test is described as follows: AMP-dependent Kinase enzyme assay. An in vitro enzyme assay that detects ADP turnover that is directly proportional to AMPK activity. This uses naive AMPK that is activated during the assay with MK-8722. The test is classed as functional. Further details: scale not given: direction of the effect not stated beside the values. The conditions noted are these: 30 µM.
Turning to `CNC(=O)C1CCCN(C(=O)c2cncs2)C1` (stereo not given), the Percent Effect came out at 4.55%.

With `Cc1ccc(CNc2ccn(CCC(N)=O)n2)c(Br)c1`, the Percent Effect is 1.48%.

On to `CNC(=O)CNC(=O)NCc1cc2c(s1)CCC(C)(C)C2`, for which the Percent Effect was -2.89%.

As to `CNC(=O)C1Cc2ccccc2CN1C(=O)CC(C)C` (stereo not given), the Percent Effect is -7.28%.

Consider `COc1c(C(=O)NC(C)Cc2ccccc2Cl)c(C)nn1C` (stereo not given), for which the Percent Effect stood at 0.464%.

As for `O=C(NC1CCCCC1)N1CCC(n2cc(-c3ccccn3)nn2)CC1`, the Percent Effect was -1.68%.

`CC(=O)Cn1c(C)cc(=O)c2cc(F)ccc21`: the Percent Effect worked out at 10.5%.

As to `O=C(Cn1cccn1)N1CCC(c2nnc(-c3ccsc3)o2)CC1`, the Percent Effect is 14%.

`c1cc(CNCc2ccc(-n3cncn3)nc2)cc(OC2CCCC2)c1`: the Percent Effect turned out to be 9.46%.

`CCN(CC)C(CNC(=O)c1cccnc1-n1cncn1)c1ccsc1` (stereo not given): the Percent Effect stood at 5%.

Consider `Cc1csc(CCNC(=O)N2CCC(n3cccc3)CC2)n1`, for which the Percent Effect was -3.41%.

For `CC(C(=O)Nc1nccs1)N(C)Cc1cccc(C#N)c1` (stereo not given), the Percent Effect was determined as 8.51%.

`CN(C)C(CNC(=O)c1ccnc(-n2cncn2)c1)c1ccccc1` (stereo not given): the Percent Effect was -0.565%.

Take `COC(=O)CNC(=O)c1ccn(-c2ccc(Cl)c(Cl)c2)n1`: the Percent Effect is 13.8%.

Consider `COc1c(C2CCCN2C(=O)c2ccc(C(N)=O)s2)c(C)nn1C` (stereo not given), for which the Percent Effect was -4.26%.

`CCn1cnnc1CNS(=O)(=O)N1CCCC1c1ccc(C)o1` (stereo not given): the Percent Effect is 0.967%.

For the compound `O=C(c1nnn(-c2ccc(Cl)cc2)n1)N(CCO)Cc1ccccc1`, the Percent Effect amounted to 3.07%.

As for `Cc1cccc(NC(=O)N2CCOCC(CN(C)C)C2)c1C` (stereo not given), the Percent Effect was -2.2%.

In the case of `CCN(Cc1nc(Cc2ccccc2)no1)C1CC1`, the Percent Effect amounted to 9.85%.

With `CC(C)(C)C(=O)N1CCC(c2cnc(-c3cn[nH]c3)cn2)CC1`, the Percent Effect is 1.14%.

Values taken from ChEMBL document CHEMBL3988442, “University of Dundee, Small-Polar-MMV Screening Library” (2021).
